Measured values reported in ChEMBL document CHEMBL3988442, “University of Dundee, Small-Polar-MMV Screening Library” (2021).
Out of some 48,000 compounds screened, about 13,000 (27%) showed an effect of 50% or more. Some of the results follow.

These compounds were tested on Wolbachia pipientis (assay: Anti-Wolbachia Cell-Based Screen). Details: 5 µM.
Format: functional
Set-up: scale not given: in the data most compounds retested in dose-response had high values

| SMILES | Percent Effect [%] |
| --- | --- |
| CC(C)c1cc(=O)[nH]c(C(C)(C)N)n1.Cl | -9.286 |
| Nc1ncc(-c2ccc(NC(=O)[C@@H]3CCCCN3)cc2)cn1 | 109.3 |
| CS(=O)(=O)c1ccc(O[C@H]2COCCN(C(=O)c3ccno3)C2)cc1 | -17.98 |
| CCSCCNC(=O)Nc1cc(C(=O)N2CCOCC2)ccc1Cl | 4.121 |
| CNC(=O)c1cccc(CCNC(=O)N2CCc3ccccc3C2)c1 | 1.406 |
| Cc1cccc(N2CC3(CCN(S(=O)(=O)c4ccccc4)C3)CC2=O)c1 (stereo not given) | -6.441 |
| COc1ccc(OC)c(CNC2CCCc3nc(N(C)C)ncc32)c1 (stereo not given) | 105.7 |
| COCCCC1CCCN(C(=O)CCc2csc(N)n2)C1 (stereo not given) | 18.03 |
| Cc1csc(C(Cc2ccsc2)NC(=O)CN(C)Cc2cccnc2)n1.Cl (stereo not given) | 118.2 |
| CC[C@@H]1N(Cc2ccc(F)cc2)CCC[C@]12CCC(=O)N2C.O=C(O)C(F)(F)F | 88.6 |
| Cc1nc(Cc2ccc(F)cc2)cc(C2COCCN2)n1.Cl (stereo not given) | 104.2 |
| Cc1cc(N2CCC(CO)(CC3CCCCO3)CC2)nc2ccccc12 (stereo not given) | -15.69 |
| Cc1ccnc(OC[C@]23COC[C@H]2CN(C(=O)c2cnccn2)C3)n1 | 95.8 |
| CSCc1cccc(S(=O)(=O)N2CCC(C)CC2)c1 | -3.451 |
| O=C(c1ccn(-c2cccc(F)c2)n1)N1CCCC(n2cccn2)C1 (stereo not given) | 0.279 |
| Cc1cnn(CCNCc2c(C)nn(CCO)c2C)c1 | 8.317 |
| CC(C)N1CCc2c(c(COc3cncnc3)nn2CC2CC2)C1.O=C(O)C(F)(F)F | -1.489 |
| CC(C)Cc1cc(C(=O)NCCn2nc3ccccn3c2=O)[nH]n1 | -3.6 |
| COc1cccc(C(=O)N2CCC3(CCC(=O)N(C(C)C)C3)CC2)c1C | -8.72 |
| CC(C)c1nn(C)c(N(C)C)c1CNCCC(=O)N(C)C.Cl | -2.081 |
| Cc1ccc(NC(=O)[C@H]2C[C@H](C(=O)O)CN(CC(C)C)C2)cn1 | 103.8 |
| COc1ccccc1CNC(C)c1ccc2[nH]c(=O)[nH]c2c1 (stereo not given) | 98.3 |

| SMILES | Percent Effect [%] |
| --- | --- |
| COCCCC(=O)N(CCC(=O)O)Cc1ccc(F)c(F)c1 | 97.51 |
| COCC(=O)N1CCCCC1c1nc(C)c2c(n1)N(C1CC1)C(=O)CC2 (stereo not given) | 63.67 |
| O=c1[nH]c(CCN2CCCC(Cn3cncn3)C2)nc2ccccc12 (stereo not given) | 2.487 |
| CCNS(=O)(=O)c1ccc(C)c(C(=O)N(C)Cc2ccco2)c1 | -0.5279 |
| O=C(CCC1CCCC1)N1CCC(c2ncc3c(n2)CCNC3)CC1 | -4.401 |
| Cn1cc(CN2CCC3(CC2)CC(c2ccncc2)C(=O)N3)cn1.O=C(O)C(F)(F)F.O=C(O)C(F)(F)F (stereo not given) | 4.796 |
| Cc1c(Cl)c(C(=O)N2CC[C@H](N3CCOCC3)[C@H](CCCO)C2)nn1C | -7.195 |
| COc1cccc(-c2nc(C)c(C(=O)N[C@@H](C)C(=O)O)s2)c1 | -5.733 |
| CN1CCCC(CNC(=O)N2CCN(Cc3ccon3)CC2)C1 (stereo not given) | -11.04 |
| CCC(=O)N(CC)C(c1cccnc1)c1ccc2c(c1)CCO2 (stereo not given) | -9.514 |
| c1ccc2c(c1)nc1n2[C@@H](CNCc2nccs2)COC1 | 3.551 |
| CCc1nnnn1Cc1csc(N(C)C(C)=O)n1 | 97.38 |
| Cc1nc(N(C)C)ncc1C(=O)NCCCn1nccc1C1CC1 | -2.183 |
| CCn1nc2c(cc1=O)CN(Cc1nc3ccccc3c(=O)[nH]1)CC2 | -16.27 |
| COc1ccc(N2CCN(C(=O)Cn3nc(C)c(C)c3C)C(C)C2)cc1 (stereo not given) | -0.23 |
| CCCc1c(C(=O)N2CCN(c3ncccn3)CC2)cnn1C | -7.534 |
| COc1cccc(C(=O)Nc2ccc(OC3CCN(C)CC3)cc2)c1 | 16.42 |
| Cc1noc(C)c1C(=O)NCCN1CCN(c2ccccc2)CC1 | 7.051 |
| O=C(NCc1ccccc1CN1CCCCCC1)Nc1nncs1 | -11.94 |
| Cc1nn(C)c(N(C)C)c1CNCc1cccc(Cn2cccn2)c1 | 3.492 |
| CNc1ncc(CN(C)C(=O)[C@@]23CNC[C@@H]2CN(C(=O)C2CC2)C3)cn1 | -3.257 |
| CCc1sc(-c2nnc(CNC(C)Cn3cccn3)o2)cc1C (stereo not given) | -4.192 |

| SMILES | Percent Effect [%] |
| --- | --- |
| O=C(CN1CCCCCCC1=O)NCc1ccccn1 | 8.013 |
| Cc1nc(-c2cc(F)c3c(c2)CC(CN)O3)c[nH]1 (stereo not given) | 4.344 |
| COCC1c2nnn(CC3CC3)c2CCN1C(=O)c1cc(C)[nH]c1C (stereo not given) | -16.52 |
| COCCn1ccc(NC(=O)Nc2ccc(C)cc2)n1 | 3.618 |
| COCCn1ccnc1-c1[nH]cnc1C | 8.201 |
| Cc1noc(C)c1Cc1nc(C2CC2)no1 | -12.44 |
| CCCn1ncc(-c2nc3c(cnn3CC)[nH]2)c1C | -25.23 |
| CCN(Cc1cccs1)C(=O)c1ccc(=O)n(C)c1 | 17.88 |
| COc1cc(C)c(NC(=O)CCn2cccc2)cc1OC | 27.33 |
| O=C(O)C(F)(F)F.c1cc(CN2CCO[C@H]3[C@H](OCC4CCOCC4)CC[C@@H]32)co1 | 111.9 |
| C=C(C)COc1ccc(C(=O)NCCn2c(C)cc(C)nc2=O)cc1 | 3.763 |
| CN1CCCn2c(nc(CNC(=O)c3nccn3C)cc2=O)C1.O=C(O)C(F)(F)F.O=C(O)C(F)(F)F | -10.78 |
| O=C(c1c2c(NCC3CC3)ncnc2n2ccccc12)N1CCOCC1 | 2.912 |
| Cc1ccc(S(=O)(=O)N2CCOc3ccccc32)cc1C(=O)O | -0.06219 |
| Cn1c(CN2CCCCC2)nnc1C1CCN(c2nccc(N)n2)CC1 | -10.02 |
| Cc1ccc(N2C[C@H]3CCC[C@@]3(COc3cccnc3)C2)nn1.O=C(O)C(F)(F)F.O=C(O)C(F)(F)F | -0.008691 |
| Cc1nc[nH]c1CN1CCCC(CNC(=O)c2ccc(N)nc2)C1 (stereo not given) | -15.92 |
| Cn1cc(CNCCc2cccnc2)c(-c2cccnc2)n1 | 4.12 |
| CC1CN(C)c2ccccc2CN1C(=O)c1ccncc1F (stereo not given) | -16.77 |
| Cc1ccc(C2CCCN2Cc2nc3c(cnn3C)c(=O)[nH]2)cc1C (stereo not given) | 2.271 |
| Cn1ccc(-c2cc(C(=O)N3CCCCC3)c3ccccn23)n1 | 111.2 |
| Cc1cccc(COc2ccc(NC(=O)C(C)NC(N)=O)c(C)c2)c1 (stereo not given) | -6.983 |

| SMILES | Percent Effect [%] |
| --- | --- |
| O=C1Nc2ccccc2CNC12CCN(CC1CC1)CC2 | 106.1 |
| COc1cc2nc(NCc3cc(C)on3)nc(N)c2cc1OC | -8.416 |
| O=C(c1cnc(Nc2ccccc2)nc1)N1CCCC2(CCNC2)C1 (stereo not given) | -3.033 |
| OC(CNc1nc(C2CCCC2)nc2c1CCNCC2)C(F)(F)F (stereo not given) | -10.56 |
| CCOc1ccc(C(=O)N2C[C@H]3CC[C@@H]2CN(C(=O)C2CCC2)C3)cc1 | -22.33 |
| CCCNC(=O)c1ccc(S(=O)(=O)NCC2(O)CCCNC2)cc1 (stereo not given) | -4.599 |
| Cc1csc(CN2CC[C@H]3C[C@H](c4nnc(C)[nH]4)O[C@@H]3C2)n1 | 1.224 |
| Cc1cnn(CC2CCCN2C(=O)CCc2ccc3c(c2)OCO3)c1 (stereo not given) | 126.1 |
| CCc1nc(C2CCCN2C(=O)CCc2cscn2)no1 (stereo not given) | 107.6 |
| CN1CCN(C(=O)N2CCCC2)Cc2cccnc21 | -1.039 |
| CC(=O)Nc1ncc(-c2ccc(C)cc2)[nH]1 | -15.96 |
| CC(C)c1n[nH]c(C2CN(CCc3cccs3)CCO2)n1 (stereo not given) | 96.38 |
| Cc1nc(NCc2nncn2C2CC2)c2c(CC(C)C)csc2n1 | 109.7 |
| Cc1c(Br)cc2c(c1C)OCC(N(C)C)C2=O (stereo not given) | 95.66 |
| Cc1ccc(S(=O)(=O)Nc2cccnc2O)cc1C | 0.1699 |
| O=C(CCNc1ncccn1)NCc1cccc(OC(F)F)c1 | -10.33 |
| O=c1[nH]c2c(c(=O)n1C1CCCCC1)CCC2Nc1ccccc1Cl (stereo not given) | 4.437 |
| Cc1cnn(CC2CCCN2c2nn3cc(C)nc3s2)c1 (stereo not given) | 9.552 |
| CS(=O)(=O)CCNC(=O)NCCc1cc2ccccc2o1 | -10.03 |
| CCc1noc(CN2CCCC2C(=O)OCc2ccccc2)n1 (stereo not given) | 6.169 |
| O=C(NCc1cccnc1OCC(F)(F)F)N1CCOCC1 | -14.27 |
| COc1cccc(CC2CCCN2CC(N)=O)c1 (stereo not given) | 14.09 |

| SMILES | Percent Effect [%] |
| --- | --- |
| CN(CC(=O)NS(=O)(=O)c1ccsc1)Cc1ccccc1 | -14.35 |
| Cn1cc(CNCC2(N3CCCCC3)Cc3ccccc3C2)cn1 | -0.5934 |
| CC(=O)N1CCOCC(Cc2ccc3c(ccn3C(C)=O)c2)C1 (stereo not given) | 130 |
| Cc1ccsc1CN(CCN(C)C)C(=O)c1ccc(C#N)nc1 | -1.147 |
| CCN1CCC2(CC1)CC(NC(=O)c1c[nH]cn1)c1ccccc1O2 (stereo not given) | -7.488 |
| COCc1nc2n(n1)CCCC2Nc1nc(C2CC2)ns1 (stereo not given) | -6.792 |
| Cc1nc2n(n1)CC(Nc1cc(C(F)(F)F)nc3ncnn13)CC2 (stereo not given) | 10.68 |
| CC(=O)CC(C)(C)NC(=O)CCN(C)Cc1ccc(Cl)s1 | 13.53 |
| Cc1cc(NC(=O)CCCn2ccnc2C)nc(C(C)C)n1 | -7.681 |
| CC(C)C1CN(Cc2nccn2C(C)C)CCC(=O)N1CC1CC1 (stereo not given) | -13.37 |
| CC(C)c1nc2oc(C(=O)N3CCOCC3)c(N)c2c2c1CCCC2 | 100.5 |
| CCCOC1CCCN(C(=O)c2ccnc(N3CCN(C)CC3)c2)C1 (stereo not given) | -2.412 |
| CNS(=O)(=O)c1ccc(C(=O)N2CCCC2c2ccccc2C)o1 (stereo not given) | 116.1 |
| CC(=O)N1CCC2(CC1)C(=O)N(c1ccc(C)nc1)CCN2CC(C)C | -6.199 |
| CC(C)c1nc(CN2CCN(C(C)c3nc(C4CC4)no3)CC2)no1 (stereo not given) | 0.3475 |
| CN(C)c1ccc(C(=O)NCC2(O)CCOCC2)cc1 | -16.02 |
| CC(c1ccco1)N(C)Cc1nc2c(cnn2C)c(=O)[nH]1 (stereo not given) | 2.011 |
| COc1c(CNC2CCc3cc(Cl)ccc32)c(C)nn1C (stereo not given) | 202 |
| Cn1ccnc1CN1CCCCC1Cn1cccn1 (stereo not given) | 5.027 |
| CN(C)CCCNCC1CCOC(C)(C)C1 (stereo not given) | 84.35 |
| CN1CCc2ncc(CNC(=O)c3cccn3C)n2CC1.O=C(O)C(F)(F)F | -7.758 |
| c1cc(-c2cnc(C3CCNCC3)cn2)n[nH]1 | 125.1 |
